The campaign covered roughly 2,500 compounds. About 1,500 (60%) were called active.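 How the source made its calls: active means duplicate-averaged ratio beyond 3 SD from buffer wells, up or down, though filed actives are nearly all decreases; inactive means the rest.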 The set was probably picked from earlier hits. Not all results are given here.
Test: dye ratio change in CHT-lacking host cells – cell-based, parental HEK293, membrane potential dye, counter-screen for CHT activator project (AID 623908)
Details: parental HEK293, membrane potential dye fluorescence (FDSS); at 10 µM; measured after EC20 choline addition

Structure (SMILES)	ratio readout change
Cc1nc2ccc(N3CCN(C)CC3)cc2nc1C	-22.9 (active)
CCOc1ccc(-c2cc(C)[n+](CCN(CC)CC)c(-c3ccc(OCC)cc3)c2)cc1	inactive
CCN1CCN(c2ccc([N+](=O)[O-])cc2C#N)CC1	-38.3 (active)
CN1CCN(c2cc(N3CCNCC3)ccc2[N+](=O)[O-])CC1	-81.4 (active)
CCCCCn1c(=O)c(C(=O)Nc2c(C)n(C)n(-c3ccccc3)c2=O)c(O)c2ccccc21	inactive
CC[N+](CC)(CC)CCCCCCCCCC[N+](CC)(CC)CC	-41.6 (active)

Source: PubChem BioAssay AID623908 (Johns Hopkins Ion Channel Center, 2012)
